Assay results from PubChem BioAssay (NCATS).
Records with an inconclusive call do not appear. Activity calls are given as the source filed them. Calls follow the shape of the full dose curve.

Assay: Cytotoxicity counterscreen for inhibitors of SARS-CoV-2 cell entry (AID 1645845); also: nearly all actives have a fitted effect of over 50% in size
Conditions: cell viability (SARS-CoV-2 entry assay cells); series mostly up to 57.1 µM; activity change, negative = cytotoxicity: at the top concentration
In short: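 HEK293-ACE2 cells (Expi293F stably expressing human ACE2) seeded overnight, then compound for 1 h plus 48 h at 37C. Viability as ATP content by luminescence; normalized to wells with cells and media-only wells.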
% is scaled to controls: 0 for no effect and ±100 for the full control effect; potency is read from the fitted curve at half-maximal effect.

SMILES	outcome	activity change, negative = cytotoxicity	Potency
Cc1cc(-n2c(=O)ccc3cnc4[nH]ccc4c32)ccc1F	inactive		
COc1cc(OC)cc(N(CCNC(C)C)c2ccc3ncc(-c4cnn(C)c4)nc3c2)c1		-20.7% (inactive)	
O=C(NCc1cccc(O)c1)Nc1nc(-c2ccncc2)cs1		-15.4% (inactive)	
CC(=O)N1c2ccc(-c3ccc(C(=O)O)cc3)cc2[C@H](Nc2ccc(Cl)cc2)C[C@@H]1C		-8.07% (inactive)	
COc1ccc(-n2c(SCCCN3C(=O)c4cccc5cccc(c45)C3=O)nnc2-c2ccncc2)cc1		-2.21% (inactive)	
NC(=S)N/N=C/c1ncccc1N		0.116% (inactive)	
Cn1cc(-c2cc(Oc3cc(F)c(NC(=O)C4(C(=O)Nc5ccccc5)CC4)cc3F)ccn2)cn1		-27.8% (inactive)	
CCCC(CCC)C(=O)Nc1ccn([C@@H]2O[C@H](CO)[C@@H](O)C2(F)F)c(=O)n1		-14.9% (inactive)	
COc1cc(N2CCC(N(C)C)CC2)ccc1Nc1ncc(Cl)c(Nc2ccccc2P(C)(C)=O)n1			15.8 µM (active)
COc1ccc(C(=O)N2CCN(C(=O)/C=C/c3ccc(Br)cc3)CC2)cc1		0.45% (inactive)	
C[C@@H]1COCCN1c1cc(=O)n2c(n1)N(Cc1cncc(Cl)c1)[C@H](C(F)(F)F)CC2		0.894% (inactive)	
CCc1ccc2nc(Nc3cc(Cc4ccccc4)nc(NC4CCC(O)CC4)n3)sc2c1 (configuration not stated)		-27.5% (inactive)	
CNc1nc(-c2ccc3c(N)n[nH]c3c2)cc(N2C[C@@H](C(=O)NC3CCCCC3)CC[C@H]2C)n1		0.975% (inactive)	
Cc1ccc(Nc2ncc3c(n2)N(C)C(=O)N(c2cc(NC(=O)c4cccc(C(F)(F)F)c4)ccc2C)C3)cn1		-20.3% (inactive)	
O=C(Nc1cnccc1Cl)N1CCN(Cc2ccc3c(c2)OC(F)(F)O3)CC1		-19.2% (inactive)	
CNCCN(C)Cc1cn[nH]c1-c1ccc(OC2CC(OCCC3CCOCC3)C2)cc1 (configuration not stated)		-9.3% (inactive)	
COc1cc(=C2C=c3ccccc3=N2)[nH]/c1=C/c1[nH]c(C)cc1C			10 µM (active)
Cc1cc(C(=O)Nc2cc(Oc3ccc4nc(NC(=O)C5CC5)cn4n3)ccc2C)n(C)n1		-27.6% (inactive)	
Cc1ccc(-n2nc(C(C)(C)C)cc2NC(=O)NCc2cc(F)ccc2Oc2ccc3c(cnn3CCO)c2)cc1		-20.8% (inactive)	

SMILES	outcome	activity change, negative = cytotoxicity	Potency
O=C(c1ccc(/C=C/c2n[nH]c3ccccc23)cc1)N1CCNCC1		-33.7% (inactive)	
C[C@@H]1CC(=O)Nc2cccc(-c3ccc4c(c3)c(-c3cnn(C)c3)nn4C)c2N1		2.23% (inactive)	
Cc1cccc(-c2[nH]ncc2-c2ccc(F)c(-c3cnn(CCO)c3)c2)n1		-3.01% (inactive)	
CC(C)c1c(-c2ccccc2)nc2c(C#N)c[nH]n2c1=O	inactive		
NC[C@@](O)(c1ccc(Cl)cc1)c1ccc(-c2cn[nH]c2)cc1			28.2 µM (active)
CCS(=O)(=O)N1CCN(c2ccc(Nc3ncc(C(N)=O)c(NC4CC4)n3)cc2)CC1			25.1 µM (active)
COc1ccc2c(c1)C(c1ccc(F)cc1)=C(CN1CCCC1)CO2	inactive		
CC/C(=C(/c1ccc(/C=C/C(=O)O)cc1)c1ccc2[nH]ncc2c1)c1ccc(F)cc1Cl		-2.77% (inactive)	
CN1C(=O)N(c2cc(Cl)cc(Cl)c2)C(=O)[C@]12CN(Cc1cc(C(=O)O)cs1)C[C@H]2c1ccc(C#N)cc1		-2.41% (inactive)	
C=C1C(=O)O[C@@H]2[C@H]3C(C)=CC[C@@]34O[C@@]4(C)CC[C@@H]12	inactive		
C[C@H](Nc1ncnc2nc[nH]c12)c1cc2cccc(Cl)c2c(=O)n1-c1ccccc1		2.56% (inactive)	
CC[C@H]1OC(=O)[C@H](C)[C@@H](O[C@H]2C[C@@](C)(OC)[C@@H](O)[C@H](C)O2)[C@H](C)[C@@H](O[C@@H]2O[C@H](C)C[C@H](N(C)C)[C@H]2O)[C@](C)(O)C[C@@H](C)C(=O)[C@H](C)[C@@H](O)[C@]1(C)O		-11.7% [at 27.1 µM] (inactive)	
CN(Cc1ccccc1)C(=O)c1ccc(S(=O)(=O)Nc2ccccc2)cc1	inactive		
C=CC(=O)N1CCC[C@H](n2c(=O)n(-c3ccc(Oc4ccccc4)cc3)c3c(N)ncnc32)C1		3.78% (inactive)	
CN(C)N(C)C(=O)[C@@]1(Cc2ccccc2)CCCN(C(=O)[C@@H](Cc2c[nH]c3ccccc23)NC(=O)C(C)(C)N)C1	inactive		
C[C@@H]1C(=O)OC2[C@H](O)[C@]34[C@H]5C[C@@H](C(C)(C)C)[C@]36[C@@H](OC(=O)[C@@H]6O)O[C@@]4(C(=O)O5)[C@]21O (some centres not stated)		2.32% (inactive)	
Cc1ccc(-c2nn(C(C)(C)CNC(=O)c3ccncc3)c3ncnc(N)c23)cc1		-7.22% (inactive)	
COC(=O)N(CC(=O)O)Cc1cccc(OCc2nc(-c3ccc(Cl)cc3)oc2C)c1		-13.6% (inactive)	
